This is an account of results in ChEMBL document CHEMBL1961873, “Compounds: GSK PKIS; Assays: Nanosyn kinase panel” (2012).

Assay [1] addresses Fibroblast growth factor receptor 4 (Homo sapiens) (UniProt P22455). The note with it: at 1 µM.
Assay [2] addresses Tyrosine-protein kinase Fgr (Homo sapiens) (UniProt P09769). The note with it: at 0.1 µM.
For assay [3] the target is unchanged. To be noted: at 1 µM.
Assay [4] addresses Vascular endothelial growth factor receptor 1 (Homo sapiens) (UniProt P17948). The note with it: at 0.1 µM.
Assay [5] has the same target. The note with it: at 1 µM.
Assay [6] has as its target Receptor-type tyrosine-protein kinase FLT3 (Homo sapiens) (UniProt P36888). To be noted: at 0.1 µM.
Assay [7] shares this target. The note with it: at 1 µM.
The subject of assay [8] is T1, Receptor-type tyrosine-protein kinase FLT3 (Homo sapiens), P36888 [D835Y].
T1 sequence (whole entry): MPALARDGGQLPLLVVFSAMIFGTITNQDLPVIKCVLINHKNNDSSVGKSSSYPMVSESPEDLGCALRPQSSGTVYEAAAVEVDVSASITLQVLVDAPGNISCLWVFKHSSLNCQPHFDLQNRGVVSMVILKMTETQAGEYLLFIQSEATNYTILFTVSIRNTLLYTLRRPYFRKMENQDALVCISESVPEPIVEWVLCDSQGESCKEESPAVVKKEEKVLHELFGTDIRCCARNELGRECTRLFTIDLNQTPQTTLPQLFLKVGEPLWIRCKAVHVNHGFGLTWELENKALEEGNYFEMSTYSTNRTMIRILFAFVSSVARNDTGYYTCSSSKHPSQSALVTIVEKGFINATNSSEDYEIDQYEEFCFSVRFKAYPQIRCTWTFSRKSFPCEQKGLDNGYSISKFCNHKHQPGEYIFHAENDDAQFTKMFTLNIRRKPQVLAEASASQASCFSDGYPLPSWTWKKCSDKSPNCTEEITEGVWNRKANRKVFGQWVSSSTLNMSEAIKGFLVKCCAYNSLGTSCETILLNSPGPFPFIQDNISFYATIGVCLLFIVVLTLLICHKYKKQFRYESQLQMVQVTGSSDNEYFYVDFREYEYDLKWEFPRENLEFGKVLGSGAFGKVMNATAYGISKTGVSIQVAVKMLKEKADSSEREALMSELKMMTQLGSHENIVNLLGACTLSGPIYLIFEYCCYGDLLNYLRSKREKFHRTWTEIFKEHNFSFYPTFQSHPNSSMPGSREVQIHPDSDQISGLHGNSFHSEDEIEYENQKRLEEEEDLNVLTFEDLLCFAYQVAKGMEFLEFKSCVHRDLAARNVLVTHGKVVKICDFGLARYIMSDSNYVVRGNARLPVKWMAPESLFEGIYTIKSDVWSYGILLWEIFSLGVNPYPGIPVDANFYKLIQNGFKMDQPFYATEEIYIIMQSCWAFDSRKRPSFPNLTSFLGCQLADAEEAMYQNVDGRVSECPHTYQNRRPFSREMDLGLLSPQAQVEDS
The note with it: at 0.1 µM.

The target in assay [9] is Non-receptor tyrosine-protein kinase TYK2 (Homo sapiens) (UniProt P29597). To be noted: at 1 µM.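 Note: values are mean percent inhibition of TYK2 kinase.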
For assay [10], the target named is T2, Tyrosine-protein kinase receptor TYRO3 (Homo sapiens) (UniProt Q06418).
T2 sequence (whole entry): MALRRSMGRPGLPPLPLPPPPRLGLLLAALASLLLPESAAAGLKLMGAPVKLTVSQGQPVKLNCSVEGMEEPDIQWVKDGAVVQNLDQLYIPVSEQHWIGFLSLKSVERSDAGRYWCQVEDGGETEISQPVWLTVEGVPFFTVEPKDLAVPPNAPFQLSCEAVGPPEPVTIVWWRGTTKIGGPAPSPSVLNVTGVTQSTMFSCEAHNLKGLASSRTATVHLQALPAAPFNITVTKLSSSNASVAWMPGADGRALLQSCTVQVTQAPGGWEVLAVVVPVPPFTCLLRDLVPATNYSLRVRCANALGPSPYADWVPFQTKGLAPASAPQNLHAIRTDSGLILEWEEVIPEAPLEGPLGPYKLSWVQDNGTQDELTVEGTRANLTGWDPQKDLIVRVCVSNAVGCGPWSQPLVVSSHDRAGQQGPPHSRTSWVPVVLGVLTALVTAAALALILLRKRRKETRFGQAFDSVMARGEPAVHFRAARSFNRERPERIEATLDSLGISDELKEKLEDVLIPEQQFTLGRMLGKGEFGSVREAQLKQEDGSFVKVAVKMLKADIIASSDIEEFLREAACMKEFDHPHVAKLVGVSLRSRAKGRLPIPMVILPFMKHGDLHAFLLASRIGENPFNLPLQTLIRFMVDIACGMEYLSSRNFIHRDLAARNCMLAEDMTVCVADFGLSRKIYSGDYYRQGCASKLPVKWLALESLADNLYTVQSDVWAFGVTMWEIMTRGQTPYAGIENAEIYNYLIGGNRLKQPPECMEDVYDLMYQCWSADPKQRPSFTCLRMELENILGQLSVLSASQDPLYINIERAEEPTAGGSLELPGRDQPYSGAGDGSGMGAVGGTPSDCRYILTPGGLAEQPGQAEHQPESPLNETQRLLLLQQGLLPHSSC
The note with it: at 0.1 µM.

Assay [11] has as its target T2, Tyrosine-protein kinase receptor TYRO3 (Homo sapiens). The note with it: at 1 µM.
Assay [12] addresses Tyrosine-protein kinase Yes (Homo sapiens) (UniProt P07947). The note with it: at 0.1 µM.
Assay [13] shares this target. The note with it: at 1 µM.
In assay [14] the target is T3, Tyrosine-protein kinase ZAP-70 (Homo sapiens) (UniProt P43403).
T3 sequence (whole entry): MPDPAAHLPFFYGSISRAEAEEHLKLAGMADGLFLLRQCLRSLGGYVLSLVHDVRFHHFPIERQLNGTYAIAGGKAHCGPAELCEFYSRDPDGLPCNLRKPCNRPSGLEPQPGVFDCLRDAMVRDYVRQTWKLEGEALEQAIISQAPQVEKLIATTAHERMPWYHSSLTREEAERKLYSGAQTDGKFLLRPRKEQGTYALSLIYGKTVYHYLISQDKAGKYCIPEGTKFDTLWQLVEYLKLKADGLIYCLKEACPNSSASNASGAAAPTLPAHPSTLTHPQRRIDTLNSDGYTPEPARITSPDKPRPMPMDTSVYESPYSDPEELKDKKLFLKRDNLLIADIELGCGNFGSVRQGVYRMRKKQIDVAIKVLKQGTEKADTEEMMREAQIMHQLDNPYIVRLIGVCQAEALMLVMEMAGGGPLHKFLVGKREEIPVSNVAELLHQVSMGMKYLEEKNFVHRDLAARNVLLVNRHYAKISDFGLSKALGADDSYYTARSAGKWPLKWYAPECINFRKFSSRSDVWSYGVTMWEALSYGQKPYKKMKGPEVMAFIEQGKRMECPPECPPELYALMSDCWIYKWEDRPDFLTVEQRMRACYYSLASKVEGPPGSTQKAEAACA
The note with it: at 0.1 µM.

Assay [15] has as its target T3, Tyrosine-protein kinase ZAP-70 (Homo sapiens). The note with it: at 1 µM.
The target in assay [16] is Serine/threonine-protein kinase B-raf (Homo sapiens) (UniProt P15056). The note with it: at 0.1 µM.
Chain of Serine/threonine-protein kinase B-raf (Homo sapiens) (P15056 whole entry): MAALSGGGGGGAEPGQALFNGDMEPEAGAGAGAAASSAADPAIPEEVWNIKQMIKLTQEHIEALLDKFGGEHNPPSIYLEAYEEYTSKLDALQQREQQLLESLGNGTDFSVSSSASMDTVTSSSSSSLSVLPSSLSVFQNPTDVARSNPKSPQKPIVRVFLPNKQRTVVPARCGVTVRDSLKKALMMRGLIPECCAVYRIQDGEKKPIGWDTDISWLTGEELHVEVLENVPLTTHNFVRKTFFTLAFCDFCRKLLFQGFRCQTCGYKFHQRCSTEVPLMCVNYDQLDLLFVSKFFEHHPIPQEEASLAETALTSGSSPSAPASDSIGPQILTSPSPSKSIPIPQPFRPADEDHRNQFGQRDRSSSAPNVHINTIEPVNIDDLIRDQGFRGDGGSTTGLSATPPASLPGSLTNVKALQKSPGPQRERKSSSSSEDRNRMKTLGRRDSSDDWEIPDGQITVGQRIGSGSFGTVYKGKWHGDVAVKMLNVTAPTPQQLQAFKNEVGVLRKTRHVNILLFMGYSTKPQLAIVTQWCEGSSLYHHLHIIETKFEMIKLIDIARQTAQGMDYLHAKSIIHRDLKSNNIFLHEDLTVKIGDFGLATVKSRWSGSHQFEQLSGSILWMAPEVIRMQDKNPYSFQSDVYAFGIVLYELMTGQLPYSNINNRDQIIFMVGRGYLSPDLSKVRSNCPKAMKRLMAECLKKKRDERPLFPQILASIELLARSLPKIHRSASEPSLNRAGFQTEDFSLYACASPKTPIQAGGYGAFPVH
For assay [17] the target is unchanged. The note with it: at 1 µM.
Assay [18] concerns Serine/threonine-protein kinase B-raf (Homo sapiens), P15056 [V600E]. To be noted: at 0.1 µM.
Chain of Serine/threonine-protein kinase B-raf (Homo sapiens), P15056 [V600E] (P15056 whole entry V600E): as the sequence (P15056 whole entry) above, with V600E counted along it
The test system is the same in assay [19]. To be noted: at 1 µM.
For assay [20], the target named is RAF proto-oncogene serine/threonine-protein kinase (Homo sapiens) (UniProt P04049). To be noted: at 0.1 µM.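 Note: values are mean CRAF kinase inhibition from profiling of the GSK Published Kinase Inhibitor Set.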
Chain of RAF proto-oncogene serine/threonine-protein kinase (Homo sapiens) (P04049 whole entry): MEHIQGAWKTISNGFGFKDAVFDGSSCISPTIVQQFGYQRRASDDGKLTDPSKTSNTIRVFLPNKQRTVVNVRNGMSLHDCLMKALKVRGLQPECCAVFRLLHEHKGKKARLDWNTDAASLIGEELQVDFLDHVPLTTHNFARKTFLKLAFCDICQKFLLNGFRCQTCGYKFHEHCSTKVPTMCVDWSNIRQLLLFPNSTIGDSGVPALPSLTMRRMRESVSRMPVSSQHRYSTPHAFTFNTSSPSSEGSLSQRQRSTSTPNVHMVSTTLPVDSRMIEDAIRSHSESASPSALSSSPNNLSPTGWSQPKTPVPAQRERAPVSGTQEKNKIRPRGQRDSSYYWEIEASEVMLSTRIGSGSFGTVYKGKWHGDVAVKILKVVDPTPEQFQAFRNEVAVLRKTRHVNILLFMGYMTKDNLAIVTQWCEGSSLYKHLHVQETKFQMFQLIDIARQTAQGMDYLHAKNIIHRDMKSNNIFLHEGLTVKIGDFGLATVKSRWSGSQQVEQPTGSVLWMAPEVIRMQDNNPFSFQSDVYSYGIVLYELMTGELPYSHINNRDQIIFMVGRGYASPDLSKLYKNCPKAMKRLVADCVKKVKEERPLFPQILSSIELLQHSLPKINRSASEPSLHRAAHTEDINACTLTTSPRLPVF

Chain of Fibroblast growth factor receptor 4 (Homo sapiens) (P22455 22-802 limits assumed): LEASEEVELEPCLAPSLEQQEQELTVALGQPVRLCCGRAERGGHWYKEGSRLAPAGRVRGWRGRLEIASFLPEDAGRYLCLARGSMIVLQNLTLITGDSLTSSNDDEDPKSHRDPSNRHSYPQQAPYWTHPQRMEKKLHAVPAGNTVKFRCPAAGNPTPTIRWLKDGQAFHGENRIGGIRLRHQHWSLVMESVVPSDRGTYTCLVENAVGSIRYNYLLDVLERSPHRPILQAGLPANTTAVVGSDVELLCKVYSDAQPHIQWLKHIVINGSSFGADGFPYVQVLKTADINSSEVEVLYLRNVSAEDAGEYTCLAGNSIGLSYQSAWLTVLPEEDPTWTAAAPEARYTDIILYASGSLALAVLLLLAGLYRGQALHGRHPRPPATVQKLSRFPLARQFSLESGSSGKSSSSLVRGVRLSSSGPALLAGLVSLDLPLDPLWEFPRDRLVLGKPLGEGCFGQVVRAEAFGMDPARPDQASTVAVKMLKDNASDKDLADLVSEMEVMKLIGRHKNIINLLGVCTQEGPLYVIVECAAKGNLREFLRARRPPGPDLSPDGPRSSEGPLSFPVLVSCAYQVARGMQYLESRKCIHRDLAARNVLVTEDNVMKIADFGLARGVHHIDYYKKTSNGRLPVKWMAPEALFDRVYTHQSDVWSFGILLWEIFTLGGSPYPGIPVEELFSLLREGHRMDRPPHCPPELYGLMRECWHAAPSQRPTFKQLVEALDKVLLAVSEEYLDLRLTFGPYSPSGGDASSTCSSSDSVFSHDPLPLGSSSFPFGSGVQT
Chain of Tyrosine-protein kinase Fgr (Homo sapiens) (P09769 2-529 limits assumed): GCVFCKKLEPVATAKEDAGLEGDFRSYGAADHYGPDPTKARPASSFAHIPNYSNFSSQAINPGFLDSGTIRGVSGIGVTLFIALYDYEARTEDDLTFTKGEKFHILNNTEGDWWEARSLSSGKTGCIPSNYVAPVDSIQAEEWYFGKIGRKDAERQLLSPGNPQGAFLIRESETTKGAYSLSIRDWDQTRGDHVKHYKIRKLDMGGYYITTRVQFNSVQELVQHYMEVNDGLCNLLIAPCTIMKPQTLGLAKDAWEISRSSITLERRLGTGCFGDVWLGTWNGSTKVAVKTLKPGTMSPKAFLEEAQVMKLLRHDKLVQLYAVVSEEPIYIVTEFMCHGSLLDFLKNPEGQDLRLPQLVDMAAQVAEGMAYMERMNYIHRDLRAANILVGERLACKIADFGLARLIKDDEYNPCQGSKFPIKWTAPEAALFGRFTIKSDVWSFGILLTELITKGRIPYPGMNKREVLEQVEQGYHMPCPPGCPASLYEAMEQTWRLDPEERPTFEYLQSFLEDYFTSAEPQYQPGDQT
Chain of Tyrosine-protein kinase Yes (Homo sapiens) (P07947 2-543 limits assumed): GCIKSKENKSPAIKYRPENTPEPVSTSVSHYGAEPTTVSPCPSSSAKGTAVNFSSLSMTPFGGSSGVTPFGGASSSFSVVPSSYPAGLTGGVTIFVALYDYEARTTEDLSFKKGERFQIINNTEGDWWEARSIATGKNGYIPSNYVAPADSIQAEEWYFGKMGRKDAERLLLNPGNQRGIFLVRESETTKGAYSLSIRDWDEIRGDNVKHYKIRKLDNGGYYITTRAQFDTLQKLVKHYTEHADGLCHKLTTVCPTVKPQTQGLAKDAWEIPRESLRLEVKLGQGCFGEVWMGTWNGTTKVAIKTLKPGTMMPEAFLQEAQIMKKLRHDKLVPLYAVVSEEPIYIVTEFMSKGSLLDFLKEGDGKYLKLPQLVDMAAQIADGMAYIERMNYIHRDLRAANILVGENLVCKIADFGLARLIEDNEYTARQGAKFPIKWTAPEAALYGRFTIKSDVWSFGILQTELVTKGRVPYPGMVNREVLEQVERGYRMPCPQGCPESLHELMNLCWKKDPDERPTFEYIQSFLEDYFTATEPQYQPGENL
Chain of Vascular endothelial growth factor receptor 1 (Homo sapiens) (P17948 whole entry): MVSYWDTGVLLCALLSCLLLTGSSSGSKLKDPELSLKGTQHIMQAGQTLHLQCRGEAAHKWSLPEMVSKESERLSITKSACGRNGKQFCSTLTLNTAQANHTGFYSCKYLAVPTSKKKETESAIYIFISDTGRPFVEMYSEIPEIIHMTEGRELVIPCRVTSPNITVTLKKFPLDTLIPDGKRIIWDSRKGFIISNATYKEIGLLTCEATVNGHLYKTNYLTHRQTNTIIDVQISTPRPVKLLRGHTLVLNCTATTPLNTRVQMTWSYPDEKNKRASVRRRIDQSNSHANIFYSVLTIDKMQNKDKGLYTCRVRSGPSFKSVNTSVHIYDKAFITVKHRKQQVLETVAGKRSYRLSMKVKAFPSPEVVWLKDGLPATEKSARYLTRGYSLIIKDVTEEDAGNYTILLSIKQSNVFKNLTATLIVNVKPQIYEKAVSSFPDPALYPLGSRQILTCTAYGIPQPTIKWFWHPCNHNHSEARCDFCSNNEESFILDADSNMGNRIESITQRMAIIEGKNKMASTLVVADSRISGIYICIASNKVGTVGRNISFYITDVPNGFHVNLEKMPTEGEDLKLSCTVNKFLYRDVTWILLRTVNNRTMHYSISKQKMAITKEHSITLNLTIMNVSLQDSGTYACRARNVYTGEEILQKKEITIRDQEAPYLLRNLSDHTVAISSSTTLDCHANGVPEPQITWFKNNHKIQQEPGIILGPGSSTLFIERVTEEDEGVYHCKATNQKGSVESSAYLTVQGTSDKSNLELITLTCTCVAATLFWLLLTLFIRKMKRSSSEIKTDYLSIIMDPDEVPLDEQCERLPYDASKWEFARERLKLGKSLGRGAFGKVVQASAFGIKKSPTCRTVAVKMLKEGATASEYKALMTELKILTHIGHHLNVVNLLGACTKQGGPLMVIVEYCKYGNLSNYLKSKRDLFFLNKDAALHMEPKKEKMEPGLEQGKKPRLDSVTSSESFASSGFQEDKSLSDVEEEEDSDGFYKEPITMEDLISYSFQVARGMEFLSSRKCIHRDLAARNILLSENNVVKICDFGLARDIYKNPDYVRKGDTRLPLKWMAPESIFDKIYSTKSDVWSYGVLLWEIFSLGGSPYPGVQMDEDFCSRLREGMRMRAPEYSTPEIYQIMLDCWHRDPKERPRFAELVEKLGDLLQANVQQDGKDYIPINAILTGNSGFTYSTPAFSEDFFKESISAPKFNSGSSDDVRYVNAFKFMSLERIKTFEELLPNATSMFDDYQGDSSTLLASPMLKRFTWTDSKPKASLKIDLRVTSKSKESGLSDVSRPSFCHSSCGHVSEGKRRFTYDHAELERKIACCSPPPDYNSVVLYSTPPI

Consider `CS(=O)(=O)CCNCc1ccc(-c2ccc3ncnc(Nc4ccc(OCc5ccccc5)cc4)c3c2)o1`, for which the inhibition was found to be 0.38% in [1]; 5.33% in [2]; 20.1% in assay [3]; 2.38% in assay [4]; 2.68% in assay [5]; 2.34% in assay [6]. Further, the inhibition in assay [7] was 6.62%; in [8], -1.19%; in assay [9], -2.79%; in assay [10] it was 3.45%; in [11], 4.25%; in assay [12], 9.54%. Further, the inhibition in [13] stood at 42.1%; in assay [14] it was 0.98%; in [15], 2.51%; in [16] it was 4.6%; in [17] it was 6.13%; in [18], 3.8%. Further, the inhibition was 3.33% in assay [19] and -0.67% in assay [20].

Turning to `CN1CCC(n2cnc(-c3ccc(F)cc3)c2-c2ccnc(NCCO)n2)CC1`, the inhibition in assay [1] is 0.38%; in [2], 5.33%; in assay [3] it was 2.78%; in assay [4] it was 1.32%; in assay [5], 3.27%; in assay [6], 1.5%. Besides, the inhibition in assay [7] is 5.56%; in assay [8], -2.58%; in assay [9], -4.71%; in assay [10] it was 3.69%; in [11] it was 5.81%; in [12], 2.55%. Further, the inhibition is 8.81% in assay [13]; 2.9% in assay [14]; -0.3% in assay [15]; 5.28% in assay [16]; 8.68% in assay [17]; 4.16% in assay [18]. Further, the inhibition in [19] was 8.41%; in [20] it was -1.57%.

For `COc1ccc(Nc2ncc(-c3ccccc3)o2)cc1OC`, the inhibition in assay [1] amounted to 1.3%; in assay [2], 3.96%; in assay [3], 31.4%; in assay [4], 6.85%; in assay [5], 23.6%; in [6], 76.6%. Further, the inhibition in assay [7] came out at 89.4%; in assay [8], 15.2%; in [9], 5.03%; in [10] it was 0.14%; in assay [11], 4.23%; in [12] it was 7%. Moreover, the inhibition is 35.7% in assay [13]; 1.28% in [14]; 1.27% in assay [15]; -1.46% in assay [16]; 1.35% in assay [17]; 0.52% in assay [18]. Also, the inhibition in assay [19] is 2.34%; in [20] it was -0.64%.

Take `COc1cc(N2CCN(C(C)C)CC2)ccc1Nc1nc(Nc2cccc(F)c2C(=O)O)c2cc[nH]c2n1`: the inhibition came to 3.72% in assay [1]; 4.76% in assay [2]; 4% in [3]; 1.38% in [4]; 1.96% in [5]; 0.4% in [6]. In addition, the inhibition in assay [7] is 10.3%; in assay [8] it was 0.23%; in assay [9], -2.8%; in assay [10], 2.73%; in assay [11] it was 3.99%; in assay [12], 1.69%. Besides, the inhibition was 8.64% in assay [13]; 2.69% in assay [14]; 7.8% in assay [15]; 6.1% in [16]; 7.89% in [17]; 6.27% in [18]. Also, the inhibition came out at 7.5% in assay [19] and 1.76% in [20].
